Bioassay records as filed in PubChem BioAssay.
An excerpt weighted towards active compounds, which were near 2.4% of everything screened.
aSyn rescue: qHTS of alpha-syn Inhibitors; hit rate 0.14% among 370,000; Potency, µM (series often up to 46.1 µM), for inactives: at the top dose growth rescue (activation), actives largely listed as activators; Yeast expressing alpha-synuclein, growth rescue, BacTiter-Glo, 24 h; also: % of control where 0% means no effect; nearly all actives have a fitted effect of over 65% in size
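Readout is rescue of growth in alpha-synuclein-expressing yeast, so inhibitors of toxicity appear as activators. Growth after 24 hr at 30 deg C in galactose medium is quantified by luminescence.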
Abeta rescue: qHTS for compounds that reverse cellular toxicity of Amyloid beta (A-beta) peptide in yeast: Primary Screen. hit rate 0.063% among 410,000. AID 1347071, 2019. Potency, µM (top dose mostly 46.1 µM), actives largely listed as activators. yeast expressing A-beta42, growth rescue, OD600, 48 h; response scale: 0% DMSO, 100% iron-clioquinol control; also: nearly all actives have a fitted effect of over 55% in size
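Yeast A-beta toxicity model in growth medium with pinned compounds, 48 h at 30 C; growth read as absorbance at 600 nm. Normalized to FeCl3/clioquinol equimolar mix (positive) and DMSO (negative).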
FUS yeast rescue: qHTS for Suppressors of FUS Proteinopathy: Primary screen using FUS-linked yeast assay; S. cerevisiae FUS-expressing, growth rescue, OD600, 24 h; Potency, µM (highest dose often 76.6 µM), hits mostly activators; hit rate 0.24% among 390,000;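 also: plate controls were DMSO vehicle for no effect and reference control for full effect; nearly all actives have a fitted effect of over 55% in size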
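Quantitative HTS measuring growth restoration of FUS-toxic yeast. Galactose-induced cells (OD 0.005) were exposed 24hr at 30C to compounds at several concentrations, then absorbance at 600 nm was recorded.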
TDP-43 yeast inh: qHTS of TDP-43 Inhibitors | TDP-43 expressing yeast growth rescue, BacTiter-Glo, 24 h | Potency, µM (doses to about 46.1 µM), without a hit: at the top dose growth rescue (activation), actives largely listed as activators | hit rate 1.8% among 410,000 | AID 652104, 2013; also: % of control where 0% means no effect; nearly all actives have a fitted effect of over 50% in size
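Cell-based yeast growth screen: TDP-43 expression induced in galactose, inoculum OD600=0.02 after raffinose pregrowth to mid-log. Read-out BacTiter-Glo luminescence at 24 hr, 30 deg C; inhibition of toxicity seen as signal increase.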
Mito fusion act: qHTS Assay for Small Molecule Inhibitors of Mitochondrial Division or Activators of Mitochondrial Fusion. S. cerevisiae fusion-defective mutant growth rescue, CellTiterGlo 48 h. Potency, µM (top dose mostly 46.1 µM), for the others: at the highest dose growth rescue (activation), usual class: activators. hit rate 0.23% among 320,000; also: % of control where 0% means no effect; nearly all actives have a fitted effect of over 45% in size
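S. cerevisiae fusion-defective temperature-sensitive mutants (e.g. fzo1-1, mgm1-5) grown 48 h at 37C in YPEG (ethanol/glycerol non-fermentable) medium with 23 nl compound per well; growth rescue read as CellTiterGlo luminescence.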
AT treatment: qHTS Assay for Identifying a Potential Treatment of Ataxia-Telangiectasia. F2112 A-T fibroblasts, KAP-1 phosphorylation AlphaLISA; neocarzinostatin DNA damage 30 min before lysis. Potency, µM (top dose mostly 57.5 µM), without a hit: at the top dose activation, most hits filed as activators. hit rate 0.19% among 320,000; also: % of control where 0% means no effect; nearly all actives have a fitted effect of over 45% in size
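ATM-like activity read as KAP-1 phosphorylation via AlphaLISA donor/acceptor antibody pairs after lysis and 6 hr at 25C. Cells were ATM-null patient fibroblasts (F2112, hTERT), dosed 60 min, then exposed to the DSB inducer NCS for 30 min.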
Numbers without * were called inactive; i = inactive; ? = inconclusive; . = no result given; ! = a repeat was not active; [ ] = another dose, or the depositor's remark. Calls follow the shape of the dose curve; as a rule, active = well fitted curve in the direction sought with a large enough effect; inconclusive = small, poorly fitted or top-dose-only effect, or another doubt; inactive = no such curve, though single readings can be large; an effect the other way counts as inactive or inconclusive. Potency is read from the fitted curve at half-maximal effect.

SMILES	aSyn rescue	Abeta rescue	FUS yeast rescue	TDP-43 yeast inh	Mito fusion act	AT treatment
O=C(Nc1cccc(-c2nc3ncccc3o2)c1)c1cc2ccccc2o1	1%	i	i	?	13µM*	-8%
COc1cc(CNC(=O)c2cc(-c3cc(F)ccc3OC(C)C)n[nH]2)cc(OC)c1	-1%	i	i	?	.	.
COc1cccc(CN[C@@H]2CC[C@@]34CCCN3C(=O)CCC[C@H]4C2)c1	.	.	i	.	.	.
O=C(Oc1coc(CSc2ncccn2)cc1=O)c1ccc([N+](=O)[O-])cc1	.	.	i	.	.	.
COc1cc(SC)ccc1C(=O)NC1CCCCC1	10%	i	i	?	32µM*	18%
c1ccc(CCSc2ncnc3nc[nH]c23)cc1	-16%	i	i	?	18µM*	-1%
Cc1ccccc1Cn1c(=O)n(CCCCC(=O)NCc2ccc3c(c2)OCO3)c(=O)c2ccccc21	.	i	i	22%	.	.
COC(=O)[C@H]1C[C@@]2(N3CCCC3)c3ccccc3N[C@H]2N1S(C)(=O)=O	.	.	i	.	.	.
O=C(Nc1cccc2cccnc12)c1ccc(Cl)cc1Cl	1%	i	i	19%	18%	1%
COc1cccc(-c2nnc3n2N=C(c2ccc(Cl)cc2)CS3)c1	.	.	i	.	.	.
Cc1cc(C(=O)O[C@@H]2CCC[C@@]3(C(=O)N(Cc4ccccc4)c4ccccc43)[C@H]2NC(=O)CCc2ccccc2)no1	.	.	i	.	.	.
COC(=O)C1=C[C@@H]([C@@H](C)[C@H](OC)c2ccccc2Br)[C@@H]2OCCC[C@H]12	.	.	i	.	.	.
CCCCN(C)C(=O)C1CCC(CNS(=O)(=O)c2ccc(Cl)cc2)CC1 (stereo not drawn)	.	i	i	4%	.	.
Cc1cccc2sc(NC(=O)CN(C)S(=O)(=O)c3cccs3)nc12	22%	i	i	16µM*	18%	1%
COc1ccc(NC(=O)Cn2c(SCc3ccc(C)cc3)nc3cccnc32)cc1OC	.	i	i	1%	.	.
Cn1c(NCC(O)c2ccccc2)nc2c1c(=O)n(Cc1ccc(Cl)c(Cl)c1)c(=O)n2C (stereo not drawn)	-26%	i	8.9µM*	-38%	.	.
O=C(Nc1ccc(N2CCOCC2)cc1)c1cc2c(s1)CCCCC2	-3%	i	i	-14%[0.397 µM]	-1%	0%
O=C(NCc1cccc(Br)c1)C1CCCCN1S(=O)(=O)c1ccc(F)cc1 (stereo not drawn)	.	i	i	?	.	.
O=c1c(-c2cc3ccccc3[nH]2)nc2ccccc2n1C(CCc1ccccc1)c1nc2ccccc2[nH]1 (stereo not drawn)	29%	?	?	?	.	.
O=C1C=C(c2ccc(Oc3ccccc3)cc2)C[C@@H](c2ccc(F)cc2)C1	8%	i	i	0%	24%	12%
O=c1oc2cc(O)ccc2c2c1CCCC2	14%	i	i	13µM*	6%	-1%
FC(F)Oc1ccc(NC(=S)NC2CCCCCCC2)cc1	-9%	11µM*	i	24%	-48%	9%
O=c1[nH]c(-c2ccco2)nc2sc3c(c12)CCCC3	-7%	i	.	18µM*	2%	2%
COc1cccc(NC(=O)c2cc(-c3ccccn3)nc3ccccc23)c1	-3%	i	.	25µM*	16%	-9%
CCN(C(=O)c1cc2c(=O)n3ccccc3nc2n1C)C1CCCCC1	3%	i	i	?	5%	?
SMILES	aSyn rescue	Abeta rescue	FUS yeast rescue	TDP-43 yeast inh	Mito fusion act	AT treatment
O=C(Nc1nc2c(s1)CCCC2)Oc1ccccc1	1%	i	i	1%	-9%	-4%
COc1ccccc1N1CCN(C(=O)c2cc3c(s2)-c2ccccc2OC3)CC1	3%	i	?	11µM*!	6%	1%
Cc1ccc(C(C)C)c(OCC(=O)Nn2c(C)nc3ccccc3c2=O)c1	5%	i	i	14µM*	?	4%
O=C(Nc1nc2c(Cl)cccc2s1)C1CC1	-1%	i	i	19%	?	5%
O=[N+]([O-])c1ccc(NCCCN2CCC(C(O)(c3ccccc3)c3ccccc3)CC2)cc1	.	.	i	.	.	.
Cc1ccc2occ(CC(=O)N(Cc3ccccc3Cl)C3CCS(=O)(=O)C3)c2c1 (stereo not drawn)	.	i	?	12%	.	.
CCCCn1c(NC(=O)c2ccccc2)nc2ccccc21	25µM*	i	i	?	4%	9%
COc1ccc(S(=O)(=O)NCCc2csc(-c3ccc(F)cc3)n2)cc1	.	i	i	16µM*	.	.
COc1ccc(/C=N/NC(=O)c2cccnc2)cc1CSc1nc2ccccc2s1	0%	i	.	13µM*	24%	-3%
CN(Cc1ccccc1)S(=O)(=O)c1cccc(C(=O)OCc2ccc(C(F)(F)F)cc2)c1	.	.	i	.	.	.
O=C1CS(=O)(=O)C2(C(=O)N(Cc3ccccc3)c3ccccc32)N1c1ccc(F)c(Cl)c1 (stereo not drawn)	12%	i	i	20µM*	.	.
CCC(C(=O)OCc1cc(=O)n2nc(C)sc2n1)c1ccccc1 (stereo not drawn)	.	i	i	9%	.	.
COc1ccccc1Cc1c(-c2ccccc2)nc2ccc(Br)cn12	-1%	i	i	35µM*	.	.
C[C@@H]1CCCCO[C@@H](CN(C)Cc2ccc(Cl)c(Cl)c2)[C@@H](C)CN([C@H](C)CO)C(=O)c2cc(NC(=O)Nc3ccccc3)ccc2O1	-2%	i	28µM*	-4%	.	.
Cc1cccc(C2C=C(c3ccc(F)cc3)Nc3nc4ccccc4n32)c1 (stereo not drawn)	.	i	i	32µM*	.	.
O=C(O)c1ccccc1CSc1nc2ccccc2o1	6%	i	i	?	5%	-4%
O=C(CSCc1cccc(Br)c1)N=Nc1c(O)[nH]c2ccccc12	-6%	i	i	22µM*	-1%	-1%
Clc1cccc(OCc2nnc(-c3ccccc3Br)o2)c1	?	i	i	18µM*	5%	19%
O=S(=O)(c1ccccc1F)N1CCC(c2nc3ccccc3o2)CC1	.	.	i	.	.	.
CCc1ccc(-n2c(=O)c3cccnc3n2CC(=O)N(CC)c2cccc(C)c2)cc1	.	i	i	3%	.	.
CCc1ccc(-c2nc(CN3CCC(C(=O)NCc4ccc(F)cc4)CC3)c(C)o2)cc1	.	i	i	2µM*	-9%	2%
